Among all 96,000 compounds or so, about 200 (0.21%) were called active.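 Rule for the calls: active = inhibition at 2 µM at or above a set limit, the screen mean plus 3 SD (cut at about 24% in these data); inactive = the rest.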 Shown is part of a subset that was picked to be rich in actives.
Molecular target: Tyrosine-protein phosphatase non-receptor type 22 (Homo sapiens) (UniProt Q9Y2R2)
Assay: blockers of human LYP enzyme activity – biochemical, DiFMUP fluorescence, 2 µM, primary screen (AID 640);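 note: 0% = DMSO with enzyme and 100% = enzyme fully blocked by orthovanadate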
Details: recombinant LYP catalytic domain, at 2 µM, hits give high values

Sequence of Tyrosine-protein phosphatase non-receptor type 22 (Homo sapiens) (Q9Y2R2 whole entry, looked up): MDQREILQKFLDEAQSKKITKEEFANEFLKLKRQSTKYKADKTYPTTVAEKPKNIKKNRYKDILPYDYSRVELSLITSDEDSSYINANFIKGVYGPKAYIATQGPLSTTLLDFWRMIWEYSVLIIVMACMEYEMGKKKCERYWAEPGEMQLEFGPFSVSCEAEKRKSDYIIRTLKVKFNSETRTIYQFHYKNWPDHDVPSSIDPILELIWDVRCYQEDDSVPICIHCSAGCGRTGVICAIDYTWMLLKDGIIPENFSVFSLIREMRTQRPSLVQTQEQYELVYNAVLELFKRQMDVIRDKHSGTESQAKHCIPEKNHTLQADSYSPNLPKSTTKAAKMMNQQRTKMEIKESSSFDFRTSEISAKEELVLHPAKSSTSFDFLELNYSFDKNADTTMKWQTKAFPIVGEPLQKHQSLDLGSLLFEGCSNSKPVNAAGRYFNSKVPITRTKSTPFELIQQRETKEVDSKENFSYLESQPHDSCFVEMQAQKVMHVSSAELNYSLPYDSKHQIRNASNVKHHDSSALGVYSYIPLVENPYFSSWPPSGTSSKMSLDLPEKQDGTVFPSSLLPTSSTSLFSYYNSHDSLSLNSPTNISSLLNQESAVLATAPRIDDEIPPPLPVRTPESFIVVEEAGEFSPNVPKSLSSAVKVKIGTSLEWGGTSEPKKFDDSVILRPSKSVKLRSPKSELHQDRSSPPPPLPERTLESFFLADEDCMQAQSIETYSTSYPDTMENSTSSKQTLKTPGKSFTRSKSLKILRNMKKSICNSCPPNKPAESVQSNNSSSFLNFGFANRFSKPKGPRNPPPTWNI

inhibition, active:
CCCCCCc1cc2cc(-c3nnc(-c4cccc(OC)c4)o3)c(=O)oc2cc1O 30.9%

inhibition, inactive:
CCCCN(CC)CCCNC(=O)CS(=O)(=O)Cc1nc(-c2cccc(OC)c2)oc1C 4.8%, COc1ccc(-c2noc(CSc3ccc(C)cc3)n2)cc1 6.7%, Cn1c(=O)c2c(SCC(=O)N3CCOCC3)nc(C3CC3)nc2n(C)c1=O 4%, CC(=O)c1c(C)[nH]c(C(=O)NCc2ccc(C)cc2)c1C 3.9%, O=C(CN(c1ccccc1)S(=O)(=O)c1ccc(Cl)cc1)Nc1ccccc1C(=O)N1CCCC1 3%, O=C(Nc1cccc2ncccc12)C(Cl)(Cl)Cl -4%, COCc1cc(C(C)=O)ccc1OC 7.3%, COc1ccccc1NC(=O)CSc1nnc(C)n1CC1CCCO1 (configuration not stated) -14.6%, O=C1CCCC2=C1C(c1ccccc1)n1c(s/c(=C/c3cccc(F)c3)c1=O)=N2 (configuration not stated) 3.1%, C=CCn1c(-c2ccc(Cl)cc2)ccc(C#N)c1=O 8.4%, COCC(=O)Nc1ccc(Br)cc1 -3.3%, O=C(CN1CCN(S(=O)(=O)c2ccc(Cl)s2)CC1)NCc1ccc(Cl)cc1 -18.4%, c1ccc(-c2noc(-c3cccs3)n2)nc1 7.6%, CC(C)(C)NS(=O)(=O)c1ccc(NC(=O)NC2CCCCC2)cc1 13%, CCOC(=O)c1ccc(COC(=O)CCc2nc(-c3ccccc3)c(-c3ccccc3)o2)cc1 10.3%, COc1ccc(/C(O)=C2\C(=O)C(=O)N(Cc3ccco3)C2c2ccc(OC)cc2OC)cc1 (configuration not stated) 3%, CCn1nccc1C(=O)Nc1ccc(Cl)c(Cl)c1 -0.3%, CN1CCN(C(=O)Cn2c(C(F)(F)F)nc3ccccc32)CC1 1.3%, O=[N+]([O-])c1ccc(N2CCN(S(=O)(=O)c3ccc4ccccc4c3)CC2)cc1NCc1ccco1 4.1%, O=C1CSC(c2ccc(Cl)cc2)N1 (configuration not stated) -5.4%, Oc1ccc2ccc3cccc[n+]3c2c1 2.8%, COc1ccc(/C=N/Nc2nc3ccccc3c(=O)[nH]2)cc1 2.7%, Cc1cc(C)c(NC(=O)CN2CCOCCOCCOCCOCC2)c(C)c1 3.4%, O=C(CSc1ccccc1)Nc1ccc(NC(=O)c2ccco2)cc1 8.9%, Cc1ccc(OCC(=O)N/N=C\c2ccco2)c(C)c1 -4.2%, Brc1ccc(-c2nnc(-c3ccccc3)o2)o1 -8.3%

Source: PubChem BioAssay AID640 (Columbia University Molecular Screening Center, 2007)
